Assay outcomes deposited in PubChem BioAssay by several laboratories.
KLK7 zymogen act: activators of human kallikrein-7 zymogen; P49862; purified proKLK7, EDANS-DABCYL substrate fluorescence; 100% is mature enzyme control, 0% vehicle; activation, % at 7 µM; actives 0.9% (n = 370,000);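 active means activation above the mean of all tested compounds plus 3 SD, computed per campaign excluding outliers beyond control limits, cut at about 13% in these data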
NR3A LBD binder: NR3A (human) ligand-binding domain modulation | NR3A LBD differential scanning fluorimetry, Tm shift; 0% = protein alone, 100% = glycine-bound protein | Tm shift relative to glycine control, % at 25 µM | actives 2.5% (n = 340,000);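 active means melting temperature shift of at least 10% of the positive control shift, at one fixed dose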
ADAM10 inh: inhibits human ADAM10. actives 0.62% (n = 370,000). inhibition, % at 7 µM. recombinant ADAM10, EDANS/DABCYL FRET peptide cleavage, 3 h. O14672;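 active means inhibition above a per-campaign cutoff equal to the mean of compounds falling between control-based bounds plus 3 SD, cut at about 20% in these data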
AHR activator: activators of human aryl hydrocarbon receptor; P35869; AHR-responsive luciferase reporter cells, luminescence; activation, % at 5 µM; actives 2.5% (n = 320,000); in the data active means activation above about 47%
ADAM17 inh: inhibits human ADAM17 | P78536 | recombinant ADAM17, EDANS/DABCYL FRET peptide cleavage | inhibition, % at 6.95 µM | actives 0.83% (n = 370,000);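 active means inhibition above the mean of compounds lying between control limits plus 3 SD, set per campaign, cut at about 8.5% in these data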
rCAG binder: molecules binding r(CAG) RNA repeats | r(CAG) RNA repeat, TO-PRO-1 dye displacement fluorescence | inhibition, % at 3 µM | actives 1.3% (n = 370,000);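 active means inhibition above the plate cutoff, the mean of all test compounds on that plate plus 3 SD, cut at about 35% in these data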;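 further: higher means more dye released from RNA so lower well fluorescence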
ADAM10 confirm: human ADAM10 inhibition, confirmation; shares compounds with ADAM10 inh; ADAM10 QFRET peptide cleavage, EDANS fluorescence; inhibition, % at 6.95 µM; actives 1% (n = 2,100); AID 743208;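 active means inhibition above about 20% chosen separately for each screening run, limit read from the data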
ADAM17 ctr: counter-screen for ADAM10 exosite inhibitors: inhibitors of human ADAM17. shares compounds with ADAM10 inh. actives 0.5% (n = 2,100). ADAM17 QFRET peptide cleavage, EDANS fluorescence. inhibition, % at 6.95 µM;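 active means mean triplicate inhibition above the solvent-only control wells' mean plus 3 SD, cut at about 12% in these data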
ADAM10 counter: ADAM10 inhibition, counter-screen for ADAM17 exosite hits; shares compounds with ADAM17 inh; inhibition, % at 6.95 µM; recombinant ADAM10, EDANS/DABCYL FRET peptide cleavage, 3 h; AID 743256; actives 47% (n = 2,900);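 active means mean inhibition over the triplicate runs exceeds the activity threshold set in the earlier primary screen, cut at about 20% in these data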
ADAM17 confirm: confirmation of inhibitors of human ADAM17 | shares compounds with ADAM17 inh | recombinant ADAM17, EDANS/DABCYL QFRET peptide cleavage | inhibition, % at 6.95 µM | actives 65% (n = 2,900);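 active means mean inhibition across replicates above the hit cutoff set in the primary screen, cut at about 8.5% in these data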
Of the large screens only hits and unclear results are named; the others gave an inactive call (follow-up assays come after a bar, where shown). An excerpt weighted towards active compounds, which were near 7% of everything screened.

O=C1OCCN1C(=O)[C@H]1[C@H](c2ccc([N+](=O)[O-])cc2)C(c2ccc(F)cc2)=NN1c1ccccc1	ADAM10 inh 21.1, ADAM17 inh 9.0 (no result: AHR activator) | ADAM10 confirm inactive | ADAM17 ctr inactive | ADAM10 counter 36.0 | ADAM17 confirm 17.5
C/C(=N\Nc1nc2ccccc2[nH]1)c1ccccn1	none (no result: NR3A LBD binder)
Cc1ccsc1S(=O)(=O)n1c(CN2CCOCC2)nc2ccccc21	none (no result: NR3A LBD binder, AHR activator)
O=C(CSc1ccc(Cl)cc1Cl)N1CCC(c2nc3ccccc3s2)CC1	ADAM10 inh 21, ADAM17 inh 12 | ADAM10 confirm inactive | ADAM17 ctr inactive | ADAM10 counter inactive | ADAM17 confirm 13
O=C(CSc1nnc(-c2ccco2)o1)c1ccccc1	none
Cc1cc(N2CCCCC2)nc(SCc2ccc(C#N)cc2)n1	ADAM10 inh 26, ADAM17 inh 8.6 | ADAM10 confirm inactive | ADAM17 ctr inactive | ADAM10 counter 20 | ADAM17 confirm 13
S=C(Nc1ccc(Br)cc1)OCCN1CCCC12CCC(c1ccccc1)CC2 (centres undefined)	none (no result: KLK7 zymogen act, NR3A LBD binder, AHR activator, rCAG binder)
COc1cc2[nH]c(=O)n3nc(-c4ccccc4)nc3c2cc1OC	none (no result: KLK7 zymogen act, ADAM10 inh, ADAM17 inh, rCAG binder)
Cc1ccc(N=C2NC(=O)/C(=C/c3cccnc3)S2)c(C)c1	none
COc1ccc(NC(=O)CCOc2cc(C)ccc2C)cc1S(=O)(=O)N1CCCCC1	ADAM10 inh 24, ADAM17 inh 12 | ADAM10 confirm inactive | ADAM17 ctr inactive | ADAM10 counter inactive | ADAM17 confirm 9.2
CCCCOCCCNC(=O)C[C@@H]1C(=O)N(CCc2ccc(Cl)cc2)C2=CCCC[C@]21C(=O)OCC	none (no result: NR3A LBD binder, AHR activator)
COc1ccc(S(=O)(=O)n2nc(-c3ccc(Cl)cc3)cc2N)cc1	ADAM10 inh 21, ADAM17 inh 9.0 | ADAM10 confirm inactive | ADAM17 ctr inactive | ADAM10 counter inactive | ADAM17 confirm 8.9
Cc1ccc(NC(=O)CSc2nn(-c3ccc(Cl)cc3)c(=S)s2)cc1S(=O)(=O)N(C)C	ADAM10 inh 25, ADAM17 inh 9.8 | ADAM10 confirm inactive | ADAM17 ctr inactive | ADAM10 counter 28 | ADAM17 confirm 20
COc1cccc(CN(C(=O)Cc2c[nH]c3ccccc23)C(C(=O)NC2CCCCC2)c2ccc(C)o2)c1 (centres undefined)	NR3A LBD binder 23, ADAM10 inh 22, ADAM17 inh 11 | ADAM10 confirm inactive | ADAM17 ctr inactive | ADAM10 counter 33 | ADAM17 confirm 16
COc1ccc(NC(=S)Nc2nc(CC(=O)Nc3ccccc3OC)cs2)cc1	ADAM10 inh 24, ADAM17 inh 9.3 | ADAM10 confirm inactive | ADAM17 ctr inactive | ADAM10 counter inactive | ADAM17 confirm 14
Cc1ccc(NC(=O)C2CCN(S(=O)(=O)c3ccc4c(c3)NC(=O)C(C)S4)CC2)cc1Cl (centres undefined)	NR3A LBD binder 10, ADAM10 inh 24, ADAM17 inh 9.4 | ADAM10 confirm inactive | ADAM17 ctr inactive | ADAM10 counter 47 | ADAM17 confirm 24
